Measured values reported in the supplement of paper PMC3334620.
In all, about 33,000 sequences were measured (“E-score (-0.5 to 0.5)”: median about -0.012, highest 2% from about 0.27 on). Shown is part of a subset that was picked to be rich in the highest values.

target: T1, Vhr1 (UniProt P40522); assay: PBM E-score (8-mer binding enrichment) (E-score (-0.5 to 0.5)); higher = stronger / more preferred TF binding; settings: protein concentration: 200 nM; construct: GST-full length
T1 sequence: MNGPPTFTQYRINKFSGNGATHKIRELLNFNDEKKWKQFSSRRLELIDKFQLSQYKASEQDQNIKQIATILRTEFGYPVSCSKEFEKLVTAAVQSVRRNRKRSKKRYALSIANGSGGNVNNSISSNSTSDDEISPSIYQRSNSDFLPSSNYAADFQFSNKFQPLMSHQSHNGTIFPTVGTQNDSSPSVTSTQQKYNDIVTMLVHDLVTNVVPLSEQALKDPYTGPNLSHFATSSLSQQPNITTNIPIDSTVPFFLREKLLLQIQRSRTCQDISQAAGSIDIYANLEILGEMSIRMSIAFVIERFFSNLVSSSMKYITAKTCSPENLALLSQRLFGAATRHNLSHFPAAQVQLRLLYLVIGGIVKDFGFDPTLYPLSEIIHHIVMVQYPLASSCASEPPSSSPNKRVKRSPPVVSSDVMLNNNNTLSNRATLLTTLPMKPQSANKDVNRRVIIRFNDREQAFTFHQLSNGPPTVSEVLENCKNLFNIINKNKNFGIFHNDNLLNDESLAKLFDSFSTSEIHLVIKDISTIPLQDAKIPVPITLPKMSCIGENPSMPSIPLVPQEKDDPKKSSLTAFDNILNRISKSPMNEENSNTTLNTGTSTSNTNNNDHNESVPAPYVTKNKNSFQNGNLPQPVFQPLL
Method in brief: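 Masliner-normalised scans of fluorescent anti-GST signal were the basis for scoring. That signal came from GST-tagged yeast transcription factors applied at about 100-200 nM to double-stranded universal all-10-mer Agilent arrays on fresh or once-stripped slides. Each ungapped eight-base word, pooled with its reverse complement, received an E-score from the Universal PBM Analysis Suite.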

| Sequence | PBM E-score |
| --- | --- |
| ACTCAGTG | 0.245 |
| ATCTGTAC | 0.0611 |
| GCGTGTAA | -0.0131 |
| GCCCCCCA | -0.244 |
| ATGAGATA | 0.134 |
| GCTGCGCC | 0.0437 |
| CCATTCAG | -0.0511 |
| AATTGAGA | -0.0698 |
| TCCGACAA | -0.0624 |
| AATTAGTA | 0.146 |
| ACTAGAGT | 0.0036 |
| AAGAGTCC | -0.149 |
| AACGGTTG | 0.038 |
| ATGATTCG | 0.412 |
| ACATGAGT | 0.279 |
| ATGGTCGA | -0.0168 |
| AAACACAT | 0.252 |
| ACGTTGAC | 0.0527 |
| AAATCACC | 0.312 |
| CAATCATG | 0.289 |
| CACGAATC | 0.288 |
| AGTGTCGC | 0.138 |
| ACCTGACT | 0.374 |
| AACTACTA | 0.078 |
| CGATCCCG | 0.0117 |
| CTGAATTA | -0.00808 |

| Sequence | PBM E-score |
| --- | --- |
| GTCGTCTA | -0.0586 |
| CACTCCGC | 0.144 |
| GTGGGTAA | 0.138 |
| ACATAGAC | 0.0646 |
| CGCACCAG | 0.302 |
| AGACTCTC | 0.0937 |
| AAAATTCA | -0.128 |
| TCGAATCA | 0.253 |
| GCCTCAAA | -0.0409 |
| CCAATTCC | -0.0792 |
| CCTACACG | -0.0152 |
| GGCAGTAA | 0.125 |
| GCCACTCC | 0.205 |
| CCTGTGCA | -0.0814 |
| AGAGTCGG | 0.329 |
| GCGCGCAA | 0.3 |
| ATGCTTTG | 0.0636 |
| CATGTAGA | 0.00603 |
| GAGTCCGA | 0.308 |
| GTCATGAA | 0.257 |
| ACTGTTGG | 0.034 |
| GTCCTTAA | -0.00154 |
| CACCAGCC | 0.143 |
| AACCCACG | 0.0933 |
| CATGCTCC | -0.08 |
| GGACTCAC | 0.372 |

| Sequence | PBM E-score |
| --- | --- |
| CCTTAGAC | -0.16 |
| AACAGTCA | 0.192 |
| CTTGATTA | 0.0605 |
| TAATCACA | 0.222 |
| AATTCGCG | -0.02 |
| CGAAGTGC | -0.107 |
| GGCGTTAC | -0.119 |
| AAGTCGAC | 0.17 |
| AGTATGAG | 0.0941 |
| AACTACAC | 0.0739 |
| AGCAACTG | 0.00583 |
| TAGTGTGA | 0.088 |
| ACTAGACG | -0.048 |
| ATGGCTCG | 0.231 |
| GCTGACCC | 0.0256 |
| CACCCGCA | -0.0465 |
| CCCACCCG | 0.382 |
| AGTGATTG | 0.343 |
| GCACTACC | -0.0106 |
| GACTATGC | 0.233 |
| AAGAGTCG | 0.281 |
| ATCCAGGG | -0.0888 |
| CGAACTAG | -0.0301 |
| GAGTTAGA | -0.0441 |
| GGCTAACA | -0.0545 |
| GAGTCGCA | 0.391 |

| Sequence | PBM E-score |
| --- | --- |
| ACCCGATG | 0.137 |
| GTCACCCA | 0.311 |
| GATACTGA | 0.159 |
| GACGAGTA | 0.077 |
| AGACTCCT | 0.186 |
| CCCACCCC | 0.389 |
| ATGATTGA | 0.344 |
| ACCTTACT | -0.129 |
| ACACTAAA | 0.238 |
| AACGAGTC | 0.278 |
| AATCATTG | 0.283 |
| AATCATTA | 0.222 |
| ACCACATG | 0.262 |
| AGGATTCA | -0.0305 |
| ACACATAG | 0.102 |
| TAGAAGGA | -0.332 |
| CAGTCAAG | 0.0145 |
| AGAACTTC | -0.182 |
| AGTATGAC | 0.311 |
| ACCGAGTG | 0.13 |
| ACCAGTCA | 0.298 |
| CCTGAGTA | 0.205 |
| CAGGAGTA | -0.00382 |
| ACTCAACG | 0.171 |
| CCCCACTC | 0.128 |
| GCACTGCC | -0.039 |

| Sequence | PBM E-score |
| --- | --- |
| ACTATGAT | 0.351 |
| ACGAATCA | 0.336 |
| AGTCACTA | 0.366 |
| CATTAGTC | 0.257 |
| ACTCAGGG | 0.27 |
| GACTCCTA | 0.384 |
| AAGCTTTA | -0.237 |
| CCACTCGG | -0.147 |
| AATACAGG | 0.111 |
| ATTGGCCG | -0.13 |
| GCACTGAC | 0.0316 |
| TCGAGTAA | 0.0538 |
| CCGACTAC | 0.269 |
| GCTGTCCC | -0.206 |
| CCTGAATC | 0.0923 |
| ATGGTATG | 0.00124 |
| ATCCATCG | 0.0134 |
| AGGAGTCG | 0.339 |
| CATCATCG | 0.16 |
| CGTCAGCA | -0.11 |
| ACTCATAA | 0.164 |
| CAGAAATG | -0.168 |
| CTACTGAA | 0.132 |
| CAGTCACG | 0.365 |
| AGGATGAA | -0.0977 |
| ACTGACAC | 0.0369 |

| Sequence | PBM E-score |
| --- | --- |
| CTCCCTAA | -0.107 |
| CCACAGCA | 0.088 |
| ACCAACAA | 0.359 |
| CCACGAAC | 0.101 |
| ATCAATGC | 0.0623 |
| ACTACTAC | 0.232 |
| ACGATTGC | 0.0187 |
| CCTATCTA | -0.245 |
| CCGTCATA | 0.139 |
| AGTACACG | 0.0779 |
| GCACACAC | 0.178 |
| TATAGTAA | 0.15 |
| CTCGATTA | 0.216 |
| AGTCGACT | 0.33 |
| ACACGACT | 0.277 |
| ACTCATGA | 0.369 |
| CCAATTCG | -0.173 |
| ACCCGCCC | 0.428 |
| CAACTCAC | 0.263 |
| GGCACATA | 0.13 |
| AAGTCGGC | -0.177 |
| ACTCACAG | 0.325 |
| GTCACGCA | 0.0821 |
| ATTCATGG | 0.21 |
| AGGCTACA | 0.0844 |
| TATGCTCA | 0.0368 |

| Sequence | PBM E-score |
| --- | --- |
| CAGTCAGA | 0.224 |
| ACTAAACG | -0.0382 |
| AGTCGCTC | 0.237 |
| CAACCTTC | -0.171 |
| GACTCCTC | 0.4 |
| CCGCGAAG | 0.039 |
| GAGGTTGA | -0.131 |
| AAAATAAT | 0.0747 |
| AGGCGTGA | 0.019 |
| CACACCTG | 0.207 |
| ATGACCCC | 0.211 |
| AAACCAGT | 0.0233 |
| ACAAGTCA | 0.174 |
| ATGTCTCA | 0.297 |
| GCCATGCC | 0.00234 |
| ATTAGCGA | 0.142 |
| CGTGAGAC | 0.0393 |
| ACGAGTCA | 0.43 |
| ACAGAGTG | 0.0123 |
| CGACTCAG | 0.428 |
| ATGCAGTG | 0.276 |
| CTTGTAAA | -0.0609 |
| CGGCGTGA | 0.142 |
| GTCCGGAC | 0.273 |
| TATAGTGA | -0.0332 |
| CAACATGC | 0.15 |

| Sequence | PBM E-score |
| --- | --- |
| CGCGACTA | 0.391 |
| AGGGTGGA | 0.0785 |
| CTAGCGAC | -0.00899 |
| GGTAGTCA | 0.427 |
| AGGCTTCC | -0.119 |
| ATCAGGCC | -0.0546 |
| GATATCGA | -0.0237 |
| CGGAGTAA | 0.0314 |
| GTAGTCCA | -0.0646 |
| AGTAAATC | 0.0723 |
| CGACTACC | 0.22 |
| CTTTCACC | -0.204 |
| ACATAGTG | 0.314 |
| AGTCAGCA | 0.346 |
| AGTCATAC | 0.407 |
| GGGTCAGA | -0.0746 |
| AGGCATCG | -0.22 |
| ATACTCAT | 0.277 |
| GATGTATA | 0.242 |
| AGAGTATC | -0.0198 |
| ACTCAGGC | 0.259 |
| AGGACTCC | 0.129 |
| ATTGTGGG | 0.156 |
| AATTTAGT | 0.256 |
| ATGAACCA | 0.294 |
| ATATCTTC | 0.11 |

| Sequence | PBM E-score |
| --- | --- |
| GTTGAAAC | -0.0891 |
| CCTGACAC | 0.188 |
| GACCCATA | 0.251 |
| CATGAGAC | 0.274 |
| ATAGTTGA | 0.0409 |
| AGGATGAG | 0.225 |
| CTGGTATC | 0.0298 |
| ACAACCCC | -0.061 |
| ACTCATGC | 0.322 |
| ATTGCCCA | -0.113 |
| GCTGGGAA | 0.0455 |
| GCTGATTA | 0.197 |
| GAAAGTTC | -0.349 |
| CAGAGAGG | -0.086 |
| AATCATCT | 0.185 |
| CACCCACA | 0.241 |
| ACTCAACA | 0.289 |
| AGGAACCT | -0.0548 |
